Results filed as inconclusive are left out. A number with no mark means an inactive call. Activity calls are given as the source filed them. Calls come from the whole dose curve; as a rule, active = well fitted inhibition curve with a large enough effect; inconclusive = small, poorly fitted or top-dose-only effect; inactive = no such curve, though single readings can be large or run the other way.
experiment: qHTS for Inhibitors of the Aldehyde Dehydrogenase Family (ALDH1A2, ALDH1A3, ALDH2, ALDH3A1) (AID 2061307); details: ALDH inhibition qHTS; series mostly up to 50.3 µM; activity change, negative = inhibition: at the top concentration; note: nearly all actives have a fitted effect of over 50% in size; for Potency: test system not described further here
% is set by controls: 0 for no effect and ±100 for the full control effect; potency is the fitted concentration of half-maximal effect.

SMILES | activity change, negative = inhibition | Potency
CN1CCC(CNCc2nccc3c(=O)[nH]c(COc4ccc(Cc5ccccc5)cc4)nc23)C1 (stereo unspecified) | 582% | 
C[S+](=O)([O-])c1ccc(-c2nnc3ccc(C(=O)NCCc4ccccc4F)cn23)cc1 | -21.9% [at 34.4 µM] | 
Oc1ccc(N2CCN(Cc3ccc(OCCCN4CCCCC4)cc3)CC2)cc1 | -1.76% | 
COc1cc(O)c(C(CC(=O)N2CC(C)CC(C)C2)c2ccc(S(=O)(=O)N(C)C)cc2)c(OC)c1 (stereo unspecified) | -25.1% | 
CCOc1ccccc1-n1c(CN2CCN(C(=O)c3ccco3)CC2)nc2cc(OC)c(OC)cc2c1=O | 6.87% | 
COc1ccccc1C(=O)Nc1nnc(SCc2cc(=O)c3ccccc3[nH]2)s1 |  | 3.98 µM (active)
O=C(O)c1cccc(S(=O)(=O)N2CCC(n3nnc4cc(C(F)(F)F)ccc43)CC2)c1 | -11.3% | 
COC(=O)c1ccc2c(c1)CCN2C(=O)c1cnn(-c2ccccc2)c1 | -31.1% [at 34.4 µM] | 
Cc1cccc2c1NC(=O)C2(O)CC(=O)c1ccco1 (stereo unspecified) |  | 0.565 µM (active)
CC(C)Oc1ccc(-c2nc(C(=O)Nc3ncn[nH]3)cs2)cc1 |  | 3.55 µM (active)
CC(C)(C)CNc1ncnc2ccc(-c3ccc4c(c3)OCO4)cc12 | 88.6% | 
COc1ccc(NC(=S)N=Nc2c(O)[nH]c3ccccc23)cc1 | -24.8% | 
CC(C)Oc1ccccc1NC(=O)N1CCN(c2ccccc2)CC1 | -14.5% [at 34.4 µM] | 
COc1cccc2cc(C(=O)Nc3ccc(C)cc3)c(=O)oc12 | -25.8% [at 34.4 µM] | 
COc1ccc(C2Nc3c(OC)ccc(OC)c3C(=O)N2Cc2ccccc2)cc1COc1ccc(NC(C)=O)cc1 (stereo unspecified) |  | 2.83 µM (active)
CNc1nc2c(s1)C(c1ccccc1Br)CC(=O)N2 (stereo unspecified) |  | 10.1 µM (active)

From PubChem BioAssay (NCATS)
